We go through 23 targets from the supplement of paper PMC11001985.

UniProt P10809, sequence (P10809 whole entry): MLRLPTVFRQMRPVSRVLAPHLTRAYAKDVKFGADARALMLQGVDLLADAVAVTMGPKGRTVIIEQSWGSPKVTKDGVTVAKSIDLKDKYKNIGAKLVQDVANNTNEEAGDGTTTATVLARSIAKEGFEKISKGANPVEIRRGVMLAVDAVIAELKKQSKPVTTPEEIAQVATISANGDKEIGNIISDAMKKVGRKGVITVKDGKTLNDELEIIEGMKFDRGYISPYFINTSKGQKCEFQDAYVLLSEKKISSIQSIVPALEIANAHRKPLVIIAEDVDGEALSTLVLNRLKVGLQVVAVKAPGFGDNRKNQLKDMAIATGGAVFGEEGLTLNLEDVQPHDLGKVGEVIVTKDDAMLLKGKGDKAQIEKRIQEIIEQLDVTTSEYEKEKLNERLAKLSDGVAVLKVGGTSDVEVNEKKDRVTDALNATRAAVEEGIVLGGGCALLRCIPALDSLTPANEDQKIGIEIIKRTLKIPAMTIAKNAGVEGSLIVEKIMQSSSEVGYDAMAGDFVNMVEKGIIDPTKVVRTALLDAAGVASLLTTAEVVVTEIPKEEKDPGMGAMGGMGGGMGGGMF
UniProt Q14165, sequence (Q14165 whole entry): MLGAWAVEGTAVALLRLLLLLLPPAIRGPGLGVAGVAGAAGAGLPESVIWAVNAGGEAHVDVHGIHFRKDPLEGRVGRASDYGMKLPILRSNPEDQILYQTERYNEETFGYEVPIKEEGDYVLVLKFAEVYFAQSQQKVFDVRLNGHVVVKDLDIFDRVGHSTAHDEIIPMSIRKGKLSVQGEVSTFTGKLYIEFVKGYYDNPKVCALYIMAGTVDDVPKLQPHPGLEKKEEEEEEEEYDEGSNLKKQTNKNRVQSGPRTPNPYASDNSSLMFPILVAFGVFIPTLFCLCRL
UniProt Q13492, sequence (Q13492 whole entry): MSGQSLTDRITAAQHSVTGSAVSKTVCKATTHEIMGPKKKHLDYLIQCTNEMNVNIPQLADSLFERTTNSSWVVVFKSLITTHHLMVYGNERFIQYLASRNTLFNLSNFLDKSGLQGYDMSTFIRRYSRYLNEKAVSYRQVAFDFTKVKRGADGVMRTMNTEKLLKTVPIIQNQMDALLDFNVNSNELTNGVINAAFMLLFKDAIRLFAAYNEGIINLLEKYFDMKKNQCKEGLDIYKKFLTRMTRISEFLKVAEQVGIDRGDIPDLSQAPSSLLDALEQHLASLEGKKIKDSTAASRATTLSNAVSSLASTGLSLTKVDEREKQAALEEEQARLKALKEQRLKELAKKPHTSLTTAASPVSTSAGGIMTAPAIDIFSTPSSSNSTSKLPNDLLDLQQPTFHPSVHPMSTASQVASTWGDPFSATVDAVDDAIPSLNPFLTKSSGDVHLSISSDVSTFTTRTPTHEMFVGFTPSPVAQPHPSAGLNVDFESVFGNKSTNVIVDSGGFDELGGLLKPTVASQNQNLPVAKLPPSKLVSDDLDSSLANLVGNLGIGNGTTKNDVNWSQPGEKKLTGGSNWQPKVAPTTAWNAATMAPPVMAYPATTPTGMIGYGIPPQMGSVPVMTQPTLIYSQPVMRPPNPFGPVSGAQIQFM
UniProt Q9UII2, sequence (Q9UII2 whole entry): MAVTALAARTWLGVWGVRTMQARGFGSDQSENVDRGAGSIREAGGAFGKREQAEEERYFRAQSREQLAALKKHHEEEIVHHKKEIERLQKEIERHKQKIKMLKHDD
UniProt P48735, sequence (P48735 whole entry): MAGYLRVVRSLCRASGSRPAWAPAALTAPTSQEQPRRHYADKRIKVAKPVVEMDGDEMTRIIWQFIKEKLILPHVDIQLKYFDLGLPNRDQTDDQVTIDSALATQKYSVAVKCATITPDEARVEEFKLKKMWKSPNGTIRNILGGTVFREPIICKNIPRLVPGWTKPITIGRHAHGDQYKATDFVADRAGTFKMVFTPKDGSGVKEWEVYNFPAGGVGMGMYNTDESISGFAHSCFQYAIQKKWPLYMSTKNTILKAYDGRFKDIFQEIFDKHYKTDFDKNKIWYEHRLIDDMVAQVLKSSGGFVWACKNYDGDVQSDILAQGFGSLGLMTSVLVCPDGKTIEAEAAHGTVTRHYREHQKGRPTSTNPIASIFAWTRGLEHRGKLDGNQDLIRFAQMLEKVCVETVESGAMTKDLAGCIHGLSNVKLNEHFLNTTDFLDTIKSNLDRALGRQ
UniProt Q12884, sequence (Q12884 whole entry): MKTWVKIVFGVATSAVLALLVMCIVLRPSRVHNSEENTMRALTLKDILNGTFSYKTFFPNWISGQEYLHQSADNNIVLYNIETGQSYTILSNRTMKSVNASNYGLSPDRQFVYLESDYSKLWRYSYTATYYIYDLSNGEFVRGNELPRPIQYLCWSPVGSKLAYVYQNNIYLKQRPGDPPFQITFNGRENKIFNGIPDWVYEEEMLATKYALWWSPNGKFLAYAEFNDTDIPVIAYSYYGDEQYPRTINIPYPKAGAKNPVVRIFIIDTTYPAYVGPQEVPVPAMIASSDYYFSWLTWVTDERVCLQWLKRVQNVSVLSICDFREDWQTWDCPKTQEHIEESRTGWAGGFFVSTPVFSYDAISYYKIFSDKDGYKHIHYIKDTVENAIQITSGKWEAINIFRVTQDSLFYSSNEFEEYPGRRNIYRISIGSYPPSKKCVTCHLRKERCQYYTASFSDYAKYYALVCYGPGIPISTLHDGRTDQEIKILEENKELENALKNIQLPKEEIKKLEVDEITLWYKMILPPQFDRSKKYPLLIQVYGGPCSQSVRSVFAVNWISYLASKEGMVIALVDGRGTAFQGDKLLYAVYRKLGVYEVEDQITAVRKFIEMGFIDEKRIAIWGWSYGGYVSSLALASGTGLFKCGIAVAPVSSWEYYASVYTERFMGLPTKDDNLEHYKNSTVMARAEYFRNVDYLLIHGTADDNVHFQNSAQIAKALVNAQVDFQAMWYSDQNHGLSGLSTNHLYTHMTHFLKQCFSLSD
UniProt Q15697, sequence (Q15697 whole entry): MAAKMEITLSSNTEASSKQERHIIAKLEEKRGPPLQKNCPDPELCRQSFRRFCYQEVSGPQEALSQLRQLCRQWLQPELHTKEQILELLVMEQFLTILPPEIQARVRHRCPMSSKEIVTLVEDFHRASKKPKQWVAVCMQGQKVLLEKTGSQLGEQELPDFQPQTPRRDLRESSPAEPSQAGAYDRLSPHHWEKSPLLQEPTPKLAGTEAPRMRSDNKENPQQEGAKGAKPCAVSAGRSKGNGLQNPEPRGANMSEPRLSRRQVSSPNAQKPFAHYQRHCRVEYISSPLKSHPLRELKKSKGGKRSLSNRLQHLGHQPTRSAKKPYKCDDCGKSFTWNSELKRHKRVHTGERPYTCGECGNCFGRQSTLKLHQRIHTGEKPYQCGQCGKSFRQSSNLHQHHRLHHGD
UniProt O75844, sequence (O75844 whole entry): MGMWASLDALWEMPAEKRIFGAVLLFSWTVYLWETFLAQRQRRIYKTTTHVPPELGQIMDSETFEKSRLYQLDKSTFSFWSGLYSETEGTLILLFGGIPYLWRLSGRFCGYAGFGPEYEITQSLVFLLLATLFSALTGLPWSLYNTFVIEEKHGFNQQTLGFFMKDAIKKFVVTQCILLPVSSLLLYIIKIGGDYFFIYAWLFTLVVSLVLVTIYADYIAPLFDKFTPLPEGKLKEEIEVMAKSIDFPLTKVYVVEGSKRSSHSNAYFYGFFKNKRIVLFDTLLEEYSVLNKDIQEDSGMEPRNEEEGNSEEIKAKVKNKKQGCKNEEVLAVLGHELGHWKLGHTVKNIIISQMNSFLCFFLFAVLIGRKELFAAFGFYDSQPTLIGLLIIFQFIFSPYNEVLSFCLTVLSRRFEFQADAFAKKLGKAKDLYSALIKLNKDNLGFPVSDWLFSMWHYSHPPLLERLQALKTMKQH
UniProt P02675, sequence (P02675 whole entry): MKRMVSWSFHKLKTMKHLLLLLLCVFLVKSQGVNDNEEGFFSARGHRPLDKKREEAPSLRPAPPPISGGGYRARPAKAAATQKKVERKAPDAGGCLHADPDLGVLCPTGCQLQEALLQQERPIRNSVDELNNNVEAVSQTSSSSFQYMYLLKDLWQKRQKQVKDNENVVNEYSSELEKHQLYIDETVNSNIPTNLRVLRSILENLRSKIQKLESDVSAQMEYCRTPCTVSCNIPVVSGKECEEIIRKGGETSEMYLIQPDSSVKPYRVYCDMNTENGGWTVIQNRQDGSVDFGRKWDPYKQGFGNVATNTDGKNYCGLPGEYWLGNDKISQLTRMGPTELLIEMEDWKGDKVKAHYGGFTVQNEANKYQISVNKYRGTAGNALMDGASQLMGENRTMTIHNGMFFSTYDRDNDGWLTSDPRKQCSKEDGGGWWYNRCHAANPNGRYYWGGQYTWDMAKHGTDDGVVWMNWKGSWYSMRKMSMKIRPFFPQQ
UniProt P43121, sequence (P43121 whole entry): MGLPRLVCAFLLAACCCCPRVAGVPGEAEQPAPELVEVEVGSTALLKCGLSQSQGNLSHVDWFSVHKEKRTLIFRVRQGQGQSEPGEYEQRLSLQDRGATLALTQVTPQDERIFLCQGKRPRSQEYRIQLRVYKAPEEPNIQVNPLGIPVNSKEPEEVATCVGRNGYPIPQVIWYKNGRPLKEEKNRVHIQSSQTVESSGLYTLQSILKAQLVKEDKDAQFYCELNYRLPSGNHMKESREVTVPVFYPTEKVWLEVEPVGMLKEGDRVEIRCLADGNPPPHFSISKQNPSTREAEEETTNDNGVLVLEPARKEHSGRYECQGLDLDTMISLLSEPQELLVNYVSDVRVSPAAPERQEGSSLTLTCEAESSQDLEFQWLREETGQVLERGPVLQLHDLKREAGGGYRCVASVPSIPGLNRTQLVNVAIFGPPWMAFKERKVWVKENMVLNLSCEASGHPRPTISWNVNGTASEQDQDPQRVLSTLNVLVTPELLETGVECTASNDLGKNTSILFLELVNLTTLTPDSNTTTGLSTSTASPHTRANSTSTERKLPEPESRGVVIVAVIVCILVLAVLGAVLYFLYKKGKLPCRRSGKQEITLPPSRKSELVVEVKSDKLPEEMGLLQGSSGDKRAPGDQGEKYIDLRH
UniProt P60903, sequence (P60903 whole entry): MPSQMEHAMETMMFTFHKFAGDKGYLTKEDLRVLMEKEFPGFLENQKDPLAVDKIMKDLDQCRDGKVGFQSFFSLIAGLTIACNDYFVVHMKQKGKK

Compound in this experiment: C#CCNC(=O)CCSSCCC(=O)NCCc1ccc(C=O)c(C=O)c1
Put plainly: lysine labeling ratio R10:1 (500 µM / 50 µM probe), SILAC-ABPP in living cells; higher = lower intrinsic lysine reactivity toward the probe, active = 2 or less. Particulars: HeLa; probe concentrations 500 vs 50 µM. In a few lines: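 Each lysine carries an R value: the filtered median of MS1 peptide ratios of high probe to low probe, with the median then taken over forward and reverse replicates. These came from living SILAC light and heavy HeLa cells in PBS at room temperature labelled with an alkyne-tagged, disulfide-linked lysine probe at 500 µM or 50 µM, in forward and reverse swaps. The lysates were mixed, clicked to biotin-azide, trypsin-digested, captured on neutravidin, released by DTT, alkylated and run by LC-MS/MS on a TIMS-TOF Pro. The highest value allowed is 20.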
With “KRT18 (lysine site: K119) (UniProt P05783)”, the “lysine labeling ratio R10:1” value is 6.22 (inactive).
With UniProt Q12884 (lysine site: K334) the figure was 3.23 (inactive).
The value for “FGB (lysine site: K426) (UniProt P02675)” was 2.95 (inactive); that for UniProt P61088 (lysine site: K82) was 1.19 (active); that for “PLXNB2 (lysine site: K1110) (UniProt O15031)” was 4.66 (inactive).
Regarding “MLEC (lysine site: K69) (UniProt Q14165)”, the “lysine labeling ratio R10:1” value was 1.64 (active).
Regarding “HSPD1 (lysine site: K31) (UniProt P10809)”, the “lysine labeling ratio R10:1” value was 4.2 (inactive).
Regarding UniProt Q92729 (lysine site: K440), the “lysine labeling ratio R10:1” value was 1.22 (active).
In the case of “TFRC (lysine site: K665) (UniProt P02786)”, the “lysine labeling ratio R10:1” value is 1.78 (active).
On to UniProt Q9NYQ6 (lysine site: K316), for which the “lysine labeling ratio R10:1” value was 3.81 (inactive).
For the target “HSPD1 (lysine site: K250) (UniProt P10809)”, the “lysine labeling ratio R10:1” value was 2.65 (inactive).
With TKT (lysine site: K59) (UniProt P29401) the figure was 4.48 (inactive).
Turning to “IDH2 (lysine site: K384) (UniProt P48735)”, the “lysine labeling ratio R10:1” value is 3.48 (inactive).
With “PICALM (lysine site: K324) (UniProt Q13492)” the figure was 1.36 (active).
With UniProt Q15697 (lysine site: K143) the figure was 2.8 (inactive).
With UniProt Q9UII2 (lysine site: K49), the “lysine labeling ratio R10:1” value was 3.39 (inactive).
With “ZMPSTE24 (lysine site: K259) (UniProt O75844)” the figure was 2.08 (inactive); with “NRP1 (lysine site: K509) (UniProt O14786)”, 5.12 (inactive); with “S100A10 (lysine site: K28) (UniProt P60903)”, 5.79 (inactive).
For “RPL4 (lysine site: K120) (UniProt P36578)”, the “lysine labeling ratio R10:1” value was 3.18 (inactive).
“MCAM (lysine site: K551) (UniProt P43121)”: the “lysine labeling ratio R10:1” value was 5.15 (inactive).
The value for “AGRN (lysine site: K1934) (UniProt O00468)” was 2.08 (inactive).
Turning to “PSMA2 (lysine site: K53) (UniProt P25787)”, the “lysine labeling ratio R10:1” value was 2.94 (inactive).
